Assay [1] can be described thus: AP1 Signaling Pathway (AID 357). Note: % is set by controls: 0 for no effect and ±100 for the full control effect. Conditions: ME-180 AP-1-bla reporter, EGF-induced, beta-lactamase ratio, 5 h. A digest of the protocol:
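AP-1-bla ME-180 cells with beta-lactamase reporter under AP-1 response element, stimulated with EC50 EGF; compounds titrated, 5 hours at 37 degrees Celsius. CCF4 read at 460/530 nm ratio; positive and negative modulators judged by AC50.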

A short description of assay [2]: NFAT Signaling Pathway (AID 444).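 Note: carbachol stimulus at about its EC50 of 1 µM final; % is set by controls: 0 for no effect and ±100 for the full control effect.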 The note with it: Jurkat NFAT-bla M1, carbachol, beta-lactamase ratio, 5 h; at 38 µM (top of the series) unless noted. A digest of the protocol:
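Read-out: CCF4 FRET ratio (460 nm/530 nm) after 1 h RT dye loading, used for %activity and AC50 from titration series. Cells: Jurkat NFAT-β-lactamase/M1 line, treated with compound plus 1 uM carbachol for 5 h, 37 °C.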

Assay [3] in a line: Stat Signaling Pathway (AID 446).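 Note: ME-180 cervical cancer cells given 40 pM IL-6 alongside compound; SIE-controlled beta-lactamase reporter measured as 460/530 nm FRET emission ratio; % is set by controls: 0 for no effect and ±100 for the full control effect.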 The note with it: ME-180 SIE beta-lactamase reporter, IL-6 stimulated, 5 h; at 17.2 µM (top of the series). In outline: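 ME-180 SIE-bla cells; overnight plating; cpd + IL-6 40 pM, 5 h, 37 C; LiveBLAzer 2.5 h RT; 460/530 nm emission ratio. Normalized to 300 pM IL-6 and 125 nM JAK inhibitor controls.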
Assay [4] addresses Glucocorticoid receptor (Homo sapiens) (UniProt P04150). Briefly: GR-GFP Redistribution (AID 450;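 active = compounds whose dose series gives a full or clear partial fitted curve of increased nuclear translocation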; note: potency is the fitted concentration of half-maximal effect). Conditions: U2OS GR-GFP nuclear translocation, laser cytometry, 2 h.
Assay [5] concerns the target Cytochrome P450 1A2 (Homo sapiens) (UniProt P05177). As to the kind of experiment: p450-cyp1a2 (AID 410; calls by dose curve; note: potency is the fitted concentration of half-maximal effect). The note with it: recombinant CYP1A2, luciferin-ME demethylation, luminescence; series mostly up to 57 µM. A digest of the protocol:
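Luminescent readout of luciferin formed from Luciferin-ME by human CYP1A2; data normalized against complete inhibition by 57 uM furafylline. Enzyme 20nM, substrate 100uM at Km, 100mM KPO4 buffer, 60 min reaction at room temperature.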

In assay [6] the target is Mitogen-activated protein kinase 10 (Mus musculus) (UniProt Q61831). Briefly: JNK3 AlphaScreen Assay (AID 530).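 Note: kinase came from lysate of stimulated human HepG2 cells; signal reports phosphorylation of biotinylated GST-cJun 1-79 at Ser73 with 10 µM ATP; % is set by controls: 0 for no effect and ±100 for the full control effect.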 Conditions: JNK3 lysate, c-Jun phosphorylation; series mostly up to 57.1 µM. A digest of the protocol: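 Compound titrations were preincubated 15 minutes at room temperature with substrate, antibody and pre-activated JNK3-containing HepG2 lysate. Reactions were started with 10 uM ATP and stopped with EDTA-containing bead buffer for AlphaScreen detection.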

Assay [7] addresses 3',5'-cyclic-AMP phosphodiesterase 4B (Homo sapiens) (UniProt Q07343). As to the kind of experiment: qHTS Assay for Inhibitors of PDE-IV (AID 607; active = well fitted activation curve with a large enough effect in the main read-out, with a control signal flat, not every such curve was filed as active; note: % of control where 0% means no effect). Conditions: HEK293 ACTOne CNG channel cells, membrane potential fluorescence; series mostly up to 22.9 µM. A digest of the protocol: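 ACTOne HEK293 cells carry a modified cAMP-gated CNG channel and express endogenous PDE4; plated 1000 cells/well, compounds up to 22.9 uM final. Membrane-potential dye fluorescence (ex 535/em 590) was read; parental cells received 10 uM forskolin + 100 uM RO 20-1724.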

A short description of assay [8]: Cell Viability - BJ (AID 421; calls by dose curve;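 note: potency is the fitted concentration of half-maximal effect; cells exposed to compound for 40 hours at 37 °C before readout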). The note with it: BJ fibroblast viability, qHTS. A digest of the protocol: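 Luminescent ATP signal (CellTiter-Glo, 20 min at room temperature) served as the read-out of viable BJ cells after 40 hours of compound treatment. Responses were scaled between DMSO and 100 uM tamoxifen, and AC50 values were obtained by Hill modeling.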
Assay [9] is described as follows: Cell Viability - Jurkat (AID 426;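 active = dose-dependent loss of cell ATP signal giving a full or clear fitted curve, ranked by lower potency value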; note: potency is the fitted concentration of half-maximal effect). Conditions: qHTS. A digest of the protocol:
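qHTS, 1536-well; Jurkat E6-1, 5000 cells/well, complete medium; cpd 40 hr, 37 °C; CellTiter-Glo 20 min RT; luminescence. AC50 by Hill fit.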

Assay [10] in a line: Cell Viability - Hek293 (AID 427;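 active = compounds whose dose-response curve shows a full or clear partial loss of cell viability, called from curve shape rather than a numeric limit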;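 note: potency is the fitted concentration of half-maximal effect; cells exposed to compound for 40 hours at 37 °C before reading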). Conditions: qHTS. A digest of the protocol: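 Luminescent ATP read-out (CellTiter-Glo, 20 min RT) after 40 hr compound exposure at 37 °C in complete medium. Signal normalized to DMSO (basal) and 100 uM tamoxifen (100% inhibition); concentration-response fitted with the standard Hill equation to give AC50.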
Assay [11] in a line: Cell Viability - MRC5 (AID 434; calls by dose curve;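 note: potency is the fitted concentration of half-maximal effect; potency reflects cytotoxicity seen as loss of intracellular ATP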). Conditions: MRC5 lung fibroblast viability, qHTS. In outline:
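qHTS cytotoxicity in human lung fibroblast MRC5 cells; 40 hr treatment, 37 °C; cellular ATP by luciferase luminescence; DMSO = 0%, 100 uM tamoxifen = 100% inhibition; Hill-fit AC50.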

Assay [12] in a line: Cell Viability - SK-N-SH (AID 435; calls by dose curve;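 note: potency is the fitted concentration of half-maximal effect; compound exposure lasted 40 h at 37 °C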). The note with it: SK-N-SH neuroblastoma cell viability qHTS. In outline:
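SK-N-SH human neuroblastoma cells (1500/well) were exposed to compounds in complete medium for 40 h at 37 °C, and intracellular ATP was then measured by CellTiter-Glo luminescence. AC50 was taken from Hill fits, normalized to DMSO and 100 uM tamoxifen.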

Assay [13] is described as follows: Cell Viability - NIH 3T3 (AID 541; active = well fitted curve in the direction sought with a large enough effect; an effect the other way counts as inactive or inconclusive;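 note: plate controls were DMSO alone for no effect and tamoxifen positive control for full effect; nearly all actives have a fitted effect of over 25% in size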). Conditions: NIH 3T3 cell viability, qHTS; activity change, negative = cytotoxicity: at 92.2 µM (top of the series). In outline: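 Luminescent ATP signal (CellTiter-Glo) served as the viability read-out after NIH 3T3 cells were exposed to compounds over a concentration range for 40 hr at 37 °C. Hill-equation modelling of concentration-response data gave AC50.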

Assay [14] can be described thus: Cell Viability - HUV-EC-C (AID 542; active = well fitted curve in the direction sought with a large enough effect; an effect the other way counts as inactive or inconclusive; note: % is set by controls: 0 for no effect and ±100 for the full control effect; nearly all actives have a fitted effect of over 35% in size). Conditions: HUV-EC-C endothelial cell viability, qHTS; series mostly up to 92.2 µM. A digest of the protocol:
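qHTS cytotoxicity: HUV-EC-C, 1000 cells/well, 5 hr settle, compound 40 hr 37 °C, CellTiter-Glo, luminescence. AC50 via Hill equation.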

Assay [15] is described as follows: Cell Viability - H-4-II-E (AID 543; active = well fitted curve in the direction sought with a large enough effect; an effect the other way counts as inactive or inconclusive; note: nearly all actives have a fitted effect of over 35% in size; note: potency is the fitted concentration of half-maximal effect). The note with it: H-4-II-E rat hepatoma viability; series mostly up to 92.2 µM. In outline:
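Luminescent ATP signal (CellTiter-Glo) served as the viability read-out, with cytotoxicity seen as a concentration-dependent ATP drop. Cells were treated for 40 hours in complete medium. AC50 values derive from Hill-equation modelling.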

Assay [16] can be described thus: Cell Viability - Renal Proximal Tubule (AID 545; active = well fitted curve in the direction sought with a large enough effect; an effect the other way counts as inactive or inconclusive;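 note: 0% = DMSO only and -100% = 100 µM tamoxifen; nearly all actives have a fitted effect of over 40% in size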). Conditions: renal proximal tubule cells viability, primary cells of rat origin; activity change, negative = cytotoxicity: at 91.7 µM (top of the series). In outline: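 Primary rat renal proximal tubule cells (1000/well) were treated with compounds for 40 hr at 37 °C in complete medium. Intracellular ATP was measured by CellTiter-Glo luminescence, and AC50 values came from Hill-equation fits of concentration-response data.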

Assay [17] in a line: Cellular Toxicity (caspase-3) HepG2 (AID 654; active = well fitted curve in the direction sought with a large enough effect; an effect the other way counts as inactive or inconclusive;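 note: cells exposed to compound for 16 hours before reading; 0% = DMSO alone and 100% = caspase signal from 100 µM tamoxifen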). Conditions: HepG2 caspase-3 activation, luminescence; series mostly up to 92.2 µM. A digest of the protocol:
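Cells plated 5 hr at 37 °C, compound added, incubated 16 hr at 37 °C. Caspase-Glo 3/7 reagent followed, 20 min at room temperature, then luminescence read. Activation scored as signal increase; AC50 from Hill fit.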

Assay [18] can be described thus: Cellular Toxicity (caspase-3) Jurkat (AID 655; active = well fitted curve in the direction sought with a large enough effect; an effect the other way counts as inactive or inconclusive;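 note: cells exposed to compound for 16 h at 37 °C before reading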). Conditions: Jurkat caspase-3 activation, luminescence; series mostly up to 92.2 µM. A digest of the protocol: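 Jurkat cells (5000/well) in complete medium were treated with compounds for 16 hr at 37 °C, then Caspase-Glo 3/7 luminescence was read after 20 min at room temperature. Data normalized to DMSO (basal) and 100 uM tamoxifen (100%); AC50 from Hill fit.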

Assay [19] has as its target Glucocorticoid receptor (Homo sapiens) (UniProt P04150). Briefly: GR-EFC Redistribution (AID 451; calls by dose curve; note: potency is the fitted concentration of half-maximal effect). Conditions: CHO-K1 GR-EFC translocation, beta-gal luminescence, 2 h. In outline: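 Translocation of GR-ED fusion to nuclear EA restores b-gal, read by luminescence after 1 h room-temperature detection. Engineered CHO-K1 biosensor cells, 1,000/well, exposed 2 h at 37 C to titrations up to 46 uM final.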

SMILES strings stand for the structures. “And” between values parts separate entries of the source, which are not always exact repeats. Equal values may be shown once. Values without a mark were called inactive. Inconclusive results are not listed. The source made the active and inactive calls. Unless noted, calls come from the whole dose curve; as a rule, active = well fitted curve in either direction with a large enough effect (not every such curve was filed as active); inconclusive = small, poorly fitted or top-dose-only effect, or another doubt; inactive = flat fitted curve, though single readings scatter. Bounds are passed on as bounds.

The values that follow come from PubChem BioAssay (NCATS).

Chain of Glucocorticoid receptor (Homo sapiens) (P04150 whole entry, looked up, the tested form may be a part): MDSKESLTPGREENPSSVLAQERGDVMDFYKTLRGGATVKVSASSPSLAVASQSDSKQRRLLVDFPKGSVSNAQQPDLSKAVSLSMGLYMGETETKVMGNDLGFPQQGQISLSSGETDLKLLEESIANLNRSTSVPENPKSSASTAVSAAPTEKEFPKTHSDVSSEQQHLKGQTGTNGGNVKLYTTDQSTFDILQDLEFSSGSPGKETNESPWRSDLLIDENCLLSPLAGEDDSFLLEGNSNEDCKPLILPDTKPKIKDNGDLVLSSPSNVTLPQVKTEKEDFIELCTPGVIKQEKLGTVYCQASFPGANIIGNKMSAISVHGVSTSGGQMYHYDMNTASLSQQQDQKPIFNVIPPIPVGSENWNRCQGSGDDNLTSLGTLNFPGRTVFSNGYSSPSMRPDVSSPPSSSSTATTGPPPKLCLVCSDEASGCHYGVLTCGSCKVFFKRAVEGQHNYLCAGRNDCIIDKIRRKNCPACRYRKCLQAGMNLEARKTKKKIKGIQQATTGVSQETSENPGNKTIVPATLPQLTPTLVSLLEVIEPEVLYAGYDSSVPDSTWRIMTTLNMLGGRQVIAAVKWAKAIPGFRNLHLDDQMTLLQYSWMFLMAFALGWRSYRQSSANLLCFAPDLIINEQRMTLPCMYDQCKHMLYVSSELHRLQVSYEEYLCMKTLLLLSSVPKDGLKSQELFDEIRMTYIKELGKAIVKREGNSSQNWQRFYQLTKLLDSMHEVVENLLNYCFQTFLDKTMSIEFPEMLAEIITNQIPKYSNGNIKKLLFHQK
Chain of Cytochrome P450 1A2 (Homo sapiens) (P05177 whole entry, looked up): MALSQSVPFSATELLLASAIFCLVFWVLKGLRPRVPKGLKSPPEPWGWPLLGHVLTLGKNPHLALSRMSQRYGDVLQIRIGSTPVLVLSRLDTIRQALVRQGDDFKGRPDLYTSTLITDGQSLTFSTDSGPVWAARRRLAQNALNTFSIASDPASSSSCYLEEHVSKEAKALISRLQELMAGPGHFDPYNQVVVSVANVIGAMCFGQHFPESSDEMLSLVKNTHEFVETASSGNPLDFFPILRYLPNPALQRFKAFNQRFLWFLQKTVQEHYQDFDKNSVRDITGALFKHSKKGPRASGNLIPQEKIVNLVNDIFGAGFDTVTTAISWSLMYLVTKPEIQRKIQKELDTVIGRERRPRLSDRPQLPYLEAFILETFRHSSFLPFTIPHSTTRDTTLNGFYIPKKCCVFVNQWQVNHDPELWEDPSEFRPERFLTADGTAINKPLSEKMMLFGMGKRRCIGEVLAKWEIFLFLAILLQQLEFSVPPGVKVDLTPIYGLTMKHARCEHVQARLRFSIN
Chain of 3',5'-cyclic-AMP phosphodiesterase 4B (Homo sapiens) (Q07343 whole entry, looked up): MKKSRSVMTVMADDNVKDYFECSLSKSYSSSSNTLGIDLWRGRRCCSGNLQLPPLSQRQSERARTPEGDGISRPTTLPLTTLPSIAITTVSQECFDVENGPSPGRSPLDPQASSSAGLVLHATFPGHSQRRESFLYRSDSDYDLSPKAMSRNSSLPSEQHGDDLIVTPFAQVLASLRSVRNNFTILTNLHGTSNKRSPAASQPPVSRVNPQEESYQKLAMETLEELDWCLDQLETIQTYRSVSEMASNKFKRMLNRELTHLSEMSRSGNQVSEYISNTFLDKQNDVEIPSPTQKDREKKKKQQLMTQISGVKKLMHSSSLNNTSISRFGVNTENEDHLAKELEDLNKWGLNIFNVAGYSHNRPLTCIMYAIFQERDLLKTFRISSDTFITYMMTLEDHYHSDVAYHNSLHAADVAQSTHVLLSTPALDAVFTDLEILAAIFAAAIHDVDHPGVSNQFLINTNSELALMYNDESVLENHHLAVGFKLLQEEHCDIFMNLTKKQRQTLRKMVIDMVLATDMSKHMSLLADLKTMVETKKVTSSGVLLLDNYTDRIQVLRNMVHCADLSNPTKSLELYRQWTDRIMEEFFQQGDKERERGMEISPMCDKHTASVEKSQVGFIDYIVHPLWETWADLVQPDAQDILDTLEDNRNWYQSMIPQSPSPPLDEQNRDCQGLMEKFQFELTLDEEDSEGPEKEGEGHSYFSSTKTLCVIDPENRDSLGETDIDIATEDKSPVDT

Turning to `Nc1ccc(C(=O)O)c(O)c1`, the activity change, negative = inhibition in assay [1] (at 17.2 µM (top of the series)) is 2.89% and -3.6%; in [2], 10.1% [at 17.2 µM] and -5.83% [at 17.2 µM]. The activity, negative = inhibition in assay [3] was 7.35% and -0.89%. In addition, in [4], the Potency was more than 20.6 µM.
Regarding `CCCSc1ccc2nc(NC(=O)OC)[nH]c2c1`, the activity change, negative = inhibition in assay [1] (at 17.2 µM (top of the series)) is 11.3% and 5.12%. For the same molecule, the figures for the Potency in assay [5] and in assay [4] were 0.398 µM (active) and more than 20.6 µM, respectively. Besides, the activity, negative = inhibition in assay [3] was -7.64% and -2.74%. For the same molecule, in [6], the Potency entry is “inactive”. Moreover, in [7], the outcome was inactive.
With `c1ccc2sc(SSc3nc4ccccc4s3)nc2c1`, the Potency in assay [8], in assay [9], in assay [10], in assay [11] and in assay [12] was more than 92 µM each time. In addition, the Potency entry in assay [6], in [13], in assay [14], in assay [15], in [17] and in [18] was “inactive” each time. In addition, the activity change, negative = cytotoxicity in [16] is -1.46%.
With `O=C(O)[C@@H]1C[C@@H](C(=O)O)N1`, the Potency in assay [5] was 31.6 µM (active). Further, the Potency entry in [6] was “inactive”.
As to `C[C@@H](CN1CCC(Cc2ccccc2)CC1)[C@@H](O)c1ccc(O)cc1`, the Potency entry in assay [6] is “inactive”.
Regarding `CC(C)NCC(O)COc1cccc2ccccc12` (stereo unspecified), the Potency in [8] was more than 92 µM; in assay [10], more than 92 µM; in [11], more than 92 µM; in assay [12], more than 92 µM; in assay [15], 39.8 µM (active). The Potency result in assay [6], in [17] and in assay [18] was “inactive” each time.
Take `N.N.O=C(O)C1(C(=O)O)CCC1.[Pt]`: the activity change, negative = inhibition is -8.77% in assay [1] (at 38 µM (top of the series)) and 13.9% in assay [2]. Moreover, the Potency result in assay [6] is “inactive”. In addition, the molecule was classed as inactive in [7].
Take `Cn1cc(C2=C(c3ccc(Cl)cc3Cl)C(=O)NC2=O)c2ccccc21`: the Potency in [5] was 3.16 µM (active). In addition, the Potency result in assay [6] was “inactive”. For the same molecule, the molecule was called inactive in [7].
As to `COc1ccccc1N1CCN(CCN(C(=O)c2ccc(I)cc2)c2ccccn2)CC1`, the activity change, negative = inhibition in [1] (at 38 µM (top of the series)) is -13.6%; in assay [2], -16.4%. In assay [4], the Potency is more than 46 µM. Also, the Potency result in assay [6] is “inactive”. In addition, the result in assay [7] was inactive.
`COC1=C(OC)C(=O)c2ccccc2C1=O`: the Potency is 3.98 µM (active) in [5] and more than 46 µM in [19]. The activity change, negative = inhibition in assay [2] is -8.88%. In [7], the call was inactive.
With `CCCOC(=O)c1ccc(O)cc1`, the Potency in assay [8], in [9], in assay [10], in [11] and in [12] was more than 92 µM in each case. The Potency result in assay [6], in [13], in assay [14], in assay [15], in assay [17] and in assay [18] was “inactive” in each case. In [16], the activity change, negative = cytotoxicity was -13.5% and -15.2%.
As to `CCCCCCCC/C=C\CCCCCCCC(=O)NCCO`, the activity change, negative = inhibition in assay [2] is -20.4%. Moreover, the Potency in [4] and in assay [19] was more than 46 µM throughout. The Potency result in assay [6] was “inactive”. The result in assay [7] was inactive.
